Measurements: PubChem BioAssay AID2108 (National Center for Advancing Translational Sciences (NCATS), 2009)
Inconclusive results are not listed. Active and inactive are the calls of the source. Calls follow the shape of the dose curve; as a rule, active = well fitted curve in the direction sought with a large enough effect; inconclusive = small, poorly fitted or top-dose-only effect, or effect the other way, or another doubt; inactive = no such curve, though single readings can be large or run the other way.

target: Alpha-galactosidase A (Homo sapiens) (UniProt P06280); assay: Confirmation of Inhibitors of Human alpha-Galactosidase Using Spleen Homogenate; settings: alpha-galactosidase enzyme activity; series mostly up to 56.2 µM; activity change: at the top concentration; also: 0% is about no effect
Procedure, shortened: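 Human spleen homogenate (1 ug) with 1 mM 4-methylumbelliferyl-alpha-D-galactopyranoside in citrate-phosphate pH 5.0, 0.01% Tween-20, 37C 40 min; compounds 0.5 nM–58 uM final. Stopped at pH 10, fluorescence Ex 365/Em 440; AC50 from Hill fits.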

Alpha-galactosidase A (Homo sapiens), sequence (P06280 32-429 limits assumed): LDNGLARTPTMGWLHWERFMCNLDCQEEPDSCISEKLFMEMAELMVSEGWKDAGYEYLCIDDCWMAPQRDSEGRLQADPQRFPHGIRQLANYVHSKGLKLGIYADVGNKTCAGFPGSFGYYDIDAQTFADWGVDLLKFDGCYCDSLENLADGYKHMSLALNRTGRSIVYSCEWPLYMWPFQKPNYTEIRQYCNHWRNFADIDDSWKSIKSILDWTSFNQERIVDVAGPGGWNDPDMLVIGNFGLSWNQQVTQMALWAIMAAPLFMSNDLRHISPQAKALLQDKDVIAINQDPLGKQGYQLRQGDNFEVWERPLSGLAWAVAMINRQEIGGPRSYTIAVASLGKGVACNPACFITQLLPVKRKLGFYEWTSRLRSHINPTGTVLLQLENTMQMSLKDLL

Activity change, inactive:
Nc1c(NCCN2CCOCC2)c2ccccc2oc1=O -4.2%, COc1ccc(/C=C/c2nnc(NC(=O)CSc3ccccc3)s2)cc1 8.53%, CC(=O)N1CCN(c2ccc(NCc3ccc4c(c3)OCO4)cc2)CC1 -12.3%, O=[N+]([O-])c1ccccc1Nc1ccc(O)cc1 -2.47%, COc1ccc(-c2cc(=O)c(C(=O)c3ccc(C)cc3)n[nH]2)cc1 4.97% [at 23.6 µM], COc1cc(C2c3cc4c(cc3C(OC3OC5COC(C)O[C@@H]5C(O)C3O)C3COC(=O)C23)OCO4)cc(OC)c1O (some centres undefined) -0.18%, O=S(=O)(c1ccccc1)N1CCNCC1 12.7%, O=S(=O)(c1ccc2ccccc2c1)N1CCOCC1 -0.447%, Cc1cc(/C=N/NC(=O)c2ccc(O)cc2)c(C)n1C1CC1 1.75%, COc1cc(CNc2ccc(N3CCOCC3)cc2)cc(Br)c1OC -3.63%, COc1cccc(S(=O)(=O)N2CCOCC2)c1 9.2%, O=C(O)c1cc2c(ccc3ccccc32)o1 -0.971% [at 23.6 µM], O=C(CSc1ccccc1)Nc1nnc(/C=C/c2ccccc2)s1 20%, N#CCCN1CCN(S(=O)(=O)c2ccc(S(=O)(=O)N3CCOCC3)cc2)CC1 6.75%, CC1CCc2nc(-c3cc4ccc(O)cc4oc3=O)sc2C1 (centres undefined) 26.2%, O=C(CSc1ncc(C(F)(F)F)cc1Cl)N1CCN(S(=O)(=O)c2ccccc2)CC1 3.43%, Cc1sc(-c2cc3c(ccc4ccccc43)oc2=O)nc1-c1ccccc1 6.32%, Cc1c(Nc2c3ccccc3nc3ccccc23)c(=O)n(-c2ccccc2)n1C -1.1% [at 23.6 µM]

outcome, inactive:
Oc1ccc(NCc2ccccc2OCc2ccccc2)cc1
